# Screening results: PubChem, National Center for Advancing Translational Sciences (NCATS)
# IDH1 R132H inh – human IDH1 R132H inhibition. O75874. IDH1-R132H enzyme, NADPH consumption, diaphorase/resazurin fluorescence. Potency, µM (doses to about 76.6 µM), for the others: at the highest dose activity change, negative = inhibition, most hits filed as inhibitors. actives 0.093% (n = 390,000); note: potency is the fitted concentration of half-maximal effect; % is set by controls: 0 for no effect and ±100 for the full control effect; nearly all actives have a fitted effect of over 65% in size
# Target sequence (O75874 whole entry R132H, stated change not applied): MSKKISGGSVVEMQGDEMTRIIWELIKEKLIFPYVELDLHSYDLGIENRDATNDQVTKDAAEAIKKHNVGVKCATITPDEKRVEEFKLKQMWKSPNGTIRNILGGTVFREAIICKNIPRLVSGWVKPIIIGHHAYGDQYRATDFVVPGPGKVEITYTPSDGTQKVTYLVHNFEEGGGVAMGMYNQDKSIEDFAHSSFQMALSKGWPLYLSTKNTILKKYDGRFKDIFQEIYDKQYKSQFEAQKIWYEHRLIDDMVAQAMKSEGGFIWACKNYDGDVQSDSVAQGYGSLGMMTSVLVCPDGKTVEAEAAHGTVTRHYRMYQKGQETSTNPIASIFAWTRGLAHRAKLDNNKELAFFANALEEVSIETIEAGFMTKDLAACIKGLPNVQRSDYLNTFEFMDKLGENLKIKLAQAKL
#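 IDH1-R132H (0.5 ug/mL dispensed) in pH 7.5 Tris buffer was preincubated 30 min with compound, then given a substrate mix of 0.016 mM NADPH and 2 mM alpha-KG for 80 min at room temperature; remaining NADPH was read by diaphorase/resazurin fluorescence.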
# DRD3 antagonist – antagonists of human D3 dopamine receptor | P35462 | D3R cells, DiscoveRx beta-arrestin luminescence, antagonist mode; stronger effect = lower value | max response, negative = inhibition, % | actives 2.5% (n = 360,000) | AID 652054; in the data active = max response below about -50%; inconclusive = no clear call, values can overlap the other calls; note: % is set by controls: 0 for no effect and ±100 for the full control effect
#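 Cells expressing the human receptor were seeded at 1500 cells/well, incubated overnight at 37 degrees C in 5% CO2, then exposed to library compounds with dopamine controls for 90 minutes at 37 degrees C before luminescent detection.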
# DRD3 agonist – activates the human D3 dopamine receptor; P35462; AID 652048; actives 0.58% (n = 410,000); max activation, %; D3R DiscoveRx beta-arrestin cells, luminescence, 90 min; in the data active = max activation above about 30%; note: 0% is about no effect
#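 Agonist-mode cell screen: cells plated at 1500/well and incubated overnight at 37 °C, then exposed to library compounds for 90 min at 37 °C. Detection reagent was added for 30–60 min at room temperature, and luminescence was read.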
# B2AR arrestin – beta2AR (human) beta-arrestin recruitment activity; P07550; beta-arrestin recruitment to beta2AR, cell-based reporter; Potency, µM (doses to about 46.1 µM), for the others: at the top dose activation, most hits filed as activators; actives 0.02% (n = 330,000); AID 492947;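 note: potency is the fitted concentration of half-maximal effect; 0% = DMSO controls and full agonism = EC100 isoproterenol or metaproterenol; nearly all actives have a fitted effect of over 65% in size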
# Integrin act MD – integrin-mediated muscular dystrophy alleviation activation; alpha7betagal myoblasts, beta-gal FDG fluorescence, 48 h; Potency, µM (doses to about 38.3 µM), for the others: top-dose activation, hits mostly activators; actives 0.064% (n = 350,000); AID 624291;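 note: potency is the fitted concentration of half-maximal effect; 100% = response of the positive control SU9516; nearly all actives have a fitted effect of over 60% in size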
#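 Alpha7betagal+/- myoblasts (passage 13) were plated 16-24 hr, then exposed to compounds (1:260 dilution of DMSO stock) for 48 hours at 37C. After MPER lysis, β-galactosidase reporter activity was read as FDG fluorescence (ex 480/em 540) after 30 minutes.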
# IDH1 autofl – counter-screen for mutant IDH1 inhibitors: fluorescence interference | shares compounds with IDH1 R132H inh | Resorufin detection reagent fluorescence interference, cell-free | inhibition of signal, % at 51.2 µM | 750 tested, under 10 active | AID 623980;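 note: 0% = wells with normal resorufin and full inhibition = wells lacking resorufin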
# IDH1 WT – wild-type IDH1 (human) inhibition counterscreen; shares compounds with IDH1 R132H inh; WT IDH1 enzyme, NADPH diaphorase/resazurin fluorescence; Potency, µM (top dose mostly 115 µM), for the others: at the highest dose activity change, negative = inhibition, actives largely listed as inhibitors; actives 9% (n = 750);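 note: potency is the fitted concentration of half-maximal effect; 0% = full WT IDH1 enzyme control and full inhibition = no enzyme wells; nearly all actives have a fitted effect of over 55% in size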
# Target sequence (O75874 whole entry, looked up): as the sequence (O75874 whole entry R132H, stated change not applied) above, with H132R counted along it
# mIDH1 confirm – inhibits human mutant IDH1 enzyme in cherrypick confirmation; AID 624002; Potency, µM (highest dose often 76.6 µM), for the others: at the top dose activity change, negative = inhibition, actives largely listed as inhibitors; IDH1 R132H enzyme, NADPH diaphorase/resazurin fluorescence; actives 83% (n = 750); shares compounds with IDH1 R132H inh; note: potency is the fitted concentration of half-maximal effect; nearly all actives have a fitted effect of over 50% in size
# An asterisk follows results filed as active; ? = inconclusive; . = not tested or not shown. Compounds with a hit are over-represented: about 2.9% of the library has one in this group of screens. Unless noted, calls come from the whole dose curve; as a rule, active = well fitted curve in the direction sought with a large enough effect; inconclusive = small, poorly fitted or top-dose-only effect, or another doubt; inactive = no such curve, though single readings can be large; an effect the other way counts as inactive or inconclusive.
SMILES,IDH1 R132H inh,DRD3 antagonist,DRD3 agonist,B2AR arrestin,Integrin act MD,IDH1 autofl,IDH1 WT,mIDH1 confirm
Cc1cc(=O)c2c(O)c3c(O)cc(=O)c4c3c3c(cc(O)c1c23)C(C)(C)C=4O,.,.,5,.,.,.,.,.
COc1ccc(Cn2c(=O)c3oc4ccccc4c3n(CC(=O)Nc3cc(C)cc(C)c3)c2=O)cc1,-4%,.,-18,.,.,.,.,.
CC(C)(C)c1c(Cl)c(O)c(-c2ccccc2)c(=O)n1-c1ccccc1,46µM*,3,-5,0%,4%,-3,?,?
CC[C@@H](CCC=C(C)C)C(=O)N(Cc1ccccc1)c1ccccc1,?,-11,3,1%,-25%,0,?,16µM*
O=C1c2[nH]nc(-c3ccccc3O)c2C(c2ccc(F)cc2)N1Cc1ccco1 (configuration not stated),?,-7,15,0%,-3%,-7,5%,40µM*
CC(=O)N1CCCc2cc(S(=O)(=O)N3CCCC(C(=O)Nc4ccc(F)cc4F)C3)ccc21 (configuration not stated),4%,.,-11,.,.,.,.,.
Cc1ccc(CN2CCSc3ccc(C(=O)N4CCN(c5ncccn5)CC4)cc32)cc1,?,18,19,0%,10%,6,3%,16µM*
NSc1nc(N)c2nc(-c3ccccc3)c(-c3ccccc3)nc2n1,?,?,-4,0%,1%,2,1%,22µM*
c1ccc(C2=Nn3c(nnc3-c3cc(-c4ccccc4)n[nH]3)SC2)cc1,?,19,-1,0%,8%,-13,?,20µM*
O=c1cc(CN2CCc3ccccc32)nc2sccn12,32µM*,-24,1,-1%,-5%,-3,?,50µM*
O=C(CN1C(=O)COc2ccccc21)NCCN1CCOCC1,1%,-11,2,0%,-16%,.,.,.
CCOc1ccccc1NC(=O)c1nn(C)c2c1CSc1ccccc1-2,0%,.,7,.,.,.,.,.
COc1cc(-c2nc3c(c(C)nn3-c3ccccc3)c3cc(OC)c(OC)cc23)ccc1O,?,9,30,0%,-1%,1,0%,10µM*
Cc1ccc(NC2(c3nnnn3-c3c(C)cccc3C)CCCCC2)cc1,58µM*,?,1,0%,-2%,-8,0%,-12%
CCOCCCN1C(=O)c2[nH]nc(-c3ccccc3O)c2C1c1ccc(CC)cc1 (configuration not stated),?,.,-7,.,.,-2,-7%,?
CC(=O)Nc1ccc(/C=N/NS(=O)(=O)c2cc(C)ccc2C)cc1,6%,3,-3,-1%,22%,.,.,.
COc1ccc(/C=C/C(=O)Nc2ccccc2C(=O)O)cc1,24%,4,-1,0%,-39%,.,.,.
O=C1CCSC2(C(=O)N(Cc3ccc(F)cc3)c3ccccc32)N1c1ccc(F)c(F)c1 (configuration not stated),40µM*,.,5,.,.,-5,-7%,14µM*
CCc1ccc(-n2c(=O)c3c(C)c(C(=O)N(C)C)sc3n(Cc3cccc(C)c3)c2=O)cc1,?,.,-5,.,.,-3,-10%,32µM*
Cc1ccccc1NCC(=O)c1ccc(Br)cc1,?,-16,-40,5%,3%,2,103%,45µM*
C[C@H]1CN([C@@H](C)CO)C(=O)CCCn2nncc2CO[C@H]1CN(C)S(=O)(=O)c1ccc(Oc2ccccc2)cc1,?,2,2,.,3%,2,2%,?
